Screening results as filed in PubChem.
Hits are enriched below; roughly 19% of the tested compounds scored in any of these assays.
DT40 TDP1 CPT: growth inhibition of DT40 Tdp1-/-;hTDP1 cells with camptothecin (screen for TDP1 inhibitors); Potency, µM (titrated, usually from 46.2 µM), for inactives: top-dose activity change, negative = growth inhibition, usual class: inhibitors; 12% of 420,000 active; chicken DT40 Tdp1-/-;hTDP1 cells + 20 nM CPT, ATP luminescence, 48 h; further: potency means the concentration at half of the fitted maximal effect; nearly all actives have a fitted effect of over 55% in size
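Chicken DT40 Tdp1-/- cells complemented with human TDP1, 400 cells/well, exposed to compounds plus 20 nM camptothecin for at least 48 h at 37 C; viability read as ATP content by CellTiter-Glo luminescence.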
IL-1B inflam inh: inhibitors of inflammasome signaling (IL-1 beta secretion); THP-1 LPS/ATP IL-1B secretion, AlphaLISA, 16 h; stronger effect = lower value; activity change, % at 57.5 µM; 4.7% of 360,000 active; in the data active means activity change below about -50%; inconclusive means mostly about -30% to -49%
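Secreted IL-1B measured by AlphaLISA bead assay after 16 h compound exposure of THP-1 cells; compounds (final up to 57.5 uM) added 1 h before LPS (250 ng/mL) and ATP (1.25 mM) stimulation; lower signal means less secretion.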
ELG1 DNA repair: ELG1-dependent DNA repair inhibition; HEK293T ELG1-luciferase reporter, luminescence, 16 h; DNA damage induced by 5-fluorouridine; Potency, µM (titrated, usually from 46.1 µM), inactives show top-dose activity change, negative = inhibition, most hits filed as inhibitors; 2.3% of 330,000 active; AID 504467; further: potency means the concentration at half of the fitted maximal effect; nearly all actives have a fitted effect of over 55% in size
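Reporter activity after DNA damage by 5-fluorouridine is monitored. Compound-treated cells incubate 16 hr at 37 °C, then ONE-Glo is added for 30 min before luminescence reading.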
HT1080 IDH1KD tx: kills HT-1080 cells with IDH1 knockdown; HT-1080 IDH1 knockdown viability, ATP luminescence, 48 h; Potency, µM (highest dose often 46.1 µM), for the others: top-dose activity, negative = toxicity, actives largely listed as cytotoxic; 2% of 360,000 active;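 further: potency means the concentration at half of the fitted maximal effect; 0% = DMSO wells and -100% = cell-free medium wells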
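% activity derives from luminescence (CellTiter-Glo), normalised to DMSO and no-cell wells. HT-1080-IDH1KD cells, 750/well, had 48 h compound exposure at 37 °C.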
HT1080NT lethal: kills 2HG-producing HT-1080-NT fibrosarcoma cells. HT-1080-NT fibrosarcoma viability, CellTiter-Glo ATP luminescence, 48 h. Potency, µM (highest dose often 46.1 µM), for inactives: top-dose activity, negative = less viability, actives largely listed as cytotoxic. 1.6% of 360,000 active. AID 686970;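 further: NT is the 2HG producing partner of a matched IDH1 knockdown line; potency means the concentration at half of the fitted maximal effect; 0% = DMSO-treated cells and -100% = media-only wells without cells; nearly all actives have a fitted effect of over 55% in size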
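HT-1080-NT; 750 cells/well; 5% FBS RPMI; 48 h compound, 37 degrees C; CellTiter-Glo luminescence; curve fitting and curve-class assignment.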
TDP1 cell noCPT: qHTS for Inhibitors of human tyrosyl-DNA phosphodiesterase 1 (TDP1): qHTS in cells in absence of CPT. DT40 Tdp1-/- hTDP1 cells, no CPT, ATP luminescence, 48 h. Potency, µM (highest dose often 46.2 µM), without a hit: at the highest dose activity change, negative = growth inhibition, hits mostly inhibitors. 15% of 420,000 active. AID 686978, 2013; further: potency means the concentration at half of the fitted maximal effect; nearly all actives have a fitted effect of over 55% in size
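Readout: luminescence from CellTiter-Glo after 30 min in the dark at RT. Cells: DT40 Tdp1-/- with stable hTDP1, 400/well. Exposure: compounds alone, ≥48 hr, 37 °C.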
An asterisk follows results filed as active; ? = inconclusive; nt = no result shown. Unless noted, the call rests on the fitted dose curve; in most records, active means well fitted curve in the direction sought with a large enough effect; inconclusive means small, poorly fitted or top-dose-only effect, or another doubt; inactive means no such curve, though single readings can be large; an effect the other way counts as inactive or inconclusive. Unless noted, on the % scale 0 is the no-effect control and ±100 the full control effect.

SMILES	DT40 TDP1 CPT	IL-1B inflam inh	ELG1 DNA repair	HT1080 IDH1KD tx	HT1080NT lethal	TDP1 cell noCPT
CC(C)(C)C1CCc2c(sc(NC(=O)c3cccc(Cl)c3)c2C(N)=O)C1 (stereo unspecified)	-3%	nt	nt	nt	nt	-1%
COc1ccc(CCNc2oc(COc3ccc(Br)cc3)nc2C#N)cc1OC	18µM*	-1	21µM*	-19%	-13%	21µM*
CCS(=O)(=O)N1CC(=O)N(c2cc(Cl)ccc2C)C(C)(C(=O)NC2CCCCCC2)C1 (stereo unspecified)	?	nt	nt	nt	nt	-27%
O=C(c1ccco1)N1CCN(Cc2nc3ccc([N+](=O)[O-])cc3c(=O)n2-c2ccccc2F)CC1	?	70	23µM*	-14%	-12%	8.2µM*
CCc1ccc(NC(=O)CSc2nc(=O)n(Cc3cccnc3)c3c2CCC3)cc1	?	nt	nt	nt	nt	16µM*
COc1ccc(CNC(=O)c2cc(-c3cc(C)ccc3O)n[nH]2)cc1	?	-14	0%	13%	0%	?
COC(=O)/C=C/c1c(C)nc(NCc2ccccc2)nc1Cl	?	-11	-14%	-7%	5%	?
COc1cc(=O)n2c(c1C(=O)NC(C)c1ccco1)CCN(Cc1ccc3nsnc3c1)CC2 (stereo unspecified)	3%	nt	nt	nt	nt	5%
CCN(CC)c1nn2c(=O)c(C(=O)NCc3ccccc3Br)cnc2s1	23µM*	nt	nt	nt	nt	?
Cc1c(Cl)cccc1-n1nc(C)c2c(C)cc(=O)n(CC(=O)NCc3ccccc3)c21	-21%	nt	nt	nt	nt	-31%
COc1ccc(-n2nnnc2C(c2ccnc3ccccc23)N2CCN(C/C=C/c3ccccc3)CC2)cc1 (stereo unspecified)	7.3µM*	?	nt	?	?	4.6µM*
COc1ccccc1NC(=O)Cn1c(=O)n(CCC(=O)NCC2CCCO2)c(=O)c2cc(OC)c(OC)cc21 (stereo unspecified)	9%	nt	nt	nt	nt	-3%
COc1ccc(C(=O)c2c3ccc(OC)cc3[n+]([O-])n2CCCC(N)=O)cc1	-1%	26	0%	1%	0%	-16%
COC(=O)c1[nH]c2ccccc2c1NC(=O)CN1CCN(C/C=C/c2ccccc2)CC1	26µM*	-76*	8.2µM*	?	?	?
Cc1cccc(N2CCN(C(=O)c3cccc(S(=O)(=O)N4CCCCC4)c3)CC2)c1C	?	17	13µM*	?	?	?
Cn1c(=O)c2[nH]c(NN=Cc3ccc(F)cc3)nc2n(C)c1=O	-12%	-19	nt	20%	7%	?
Cc1cccc(C)c1NC(=O)C(c1ccncc1)n1c(=O)c(-c2cc3ccccc3[nH]2)nc2ccccc21 (stereo unspecified)	12µM*	-17	nt	18µM*	21µM*	21µM*
CCCOC(=O)c1[nH]c2c(c1C)C(=O)CC(c1ccc(OC)c(OC)c1)C2 (stereo unspecified)	?	16	-3%	-1%	-5%	-20%
Cc1ccccc1CNC(=O)C1CCCN(c2nnc(C)c3c(C)n(-c4ccccc4)nc23)C1 (stereo unspecified)	23µM*	?	?	?	?	18µM*
O=C(NCCCc1nc2ccccc2n1Cc1c(F)cccc1Cl)C1CCCCC1	-15%	nt	nt	nt	nt	-12%
COc1ccc(-n2c(=O)cnc3cnc(N4CCNCC4)nc32)cc1	15%	nt	nt	nt	nt	-9%
CCCc1nccn1S(=O)(=O)c1cc(Br)ccc1OC	-11%	nt	nt	nt	nt	-29%
CC1OC(COCc2ccccc2)Cc2[nH][nH]c(=O)c21 (stereo unspecified)	-1%	0	nt	2%	-2%	-18%
CCOc1ccc2c(c1)C(=NNC(=O)c1ccncc1)c1cc(OCC)ccc1-2	3.7µM*	64	?	-10%	2%	5.2µM*
CO/N=C1\CCCc2c(C(=O)NN)sc(SC)c21	?	36	?	16µM*	16µM*	?
SMILES	DT40 TDP1 CPT	IL-1B inflam inh	ELG1 DNA repair	HT1080 IDH1KD tx	HT1080NT lethal	TDP1 cell noCPT
Cc1cc(OCC(=O)OCC(=O)N(C)Cc2ccccc2C)ccc1Cl	-9%	18	8%	0%	6%	13%
COc1ccc(Cl)cc1N1C(=O)[C@@H]2C[C@H]1CN2Cc1nc2ccccc2nc1C	5%	nt	nt	nt	nt	-20%
CCC1CCCCN1C(=O)CSc1nc2c([nH]c3ccccc32)c(=O)n1-c1ccc(OC)cc1 (stereo unspecified)	?	nt	nt	nt	nt	18µM*
O=C1c2ccccc2C(=O)N1C(CO)C(O)c1ccc([N+](=O)[O-])cc1 (stereo unspecified)	9%	-2	2%	1%	14%	8%
CCOC(=O)N1CCN(S(=O)(=O)c2ccc(C(=O)N(CCCN(C)C)c3nc4ccc(OC)cc4s3)cc2)CC1	?	?	11%	-4%	-4%	?
Cc1ccc(S(=O)(=O)N2CCC(=O)CC2)cc1	-13%	7	-1%	4%	-3%	15%
COC(=O)CCCn1cc(CN2CC(N3CCN(C4CCN(C)CC4)CC3)CS2(=O)=O)nn1 (stereo unspecified)	7%	13	nt	9%	20%	-21%
C(=N\N1CCN(C2c3ccccc3-c3ccccc32)CC1)/c1ccncc1	?	-21	29%	-1%	0%	?
CCOc1ccc2nc(NC(=O)c3cnccn3)sc2c1	23µM*	-16	?	8%	15%	23µM*
N#Cc1cccc(-c2nc3cnc(Nc4ccccc4)nc3n(C[C@H]3CCCO3)c2=O)c1	9%	nt	nt	nt	nt	-5%
O=C(Nc1ccn(CCCNC2CCN(Cc3ccccc3)CC2)c(=O)n1)OCc1ccccc1	?	-18	nt	?	?	18µM*
CCN(CC)Cc1c(O)ccc2c1O/C(=C\C=C\c1ccccc1)C2=O	?	-14	-16%	?	?	18µM*
CCCc1cc(=O)oc2cc(OCC(=O)NCCc3c[nH]c4ccccc34)ccc12	23µM*	-21	-25%	?	?	16µM*
COc1ccc(NC(=S)NCc2ccco2)cc1	-8%	-5	?	13%	15%	-24%
COc1ccc(CC(N)c2csc(NC(=O)Nc3ccc(OC)cc3)n2)cc1 (stereo unspecified)	21µM*	-50*	nt	?	23µM*	16µM*
CCN(Cc1ccccc1)C(=O)c1nn(-c2ccc(OC)cc2)c(=O)c2c1c1ccccc1n2C	12µM*	0	18µM*	2%	-3%	23µM*
